The panel holds about 83,000 compounds, 20% with a hit somewhere; the sample as a whole holds those more often.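 Assay: single dose, 48 h. Readout: percent growth (0 = no net growth; negative = cell death). Active: <10.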 Unmarked numbers belong to inactive results. Active and inactive are the calls of the source.
Legend:
Test in all cases: NCI-60 one-dose screen, 48 h (100 = growth as untreated, 0 = no growth, -100 = all killed)
Conditions in all cases: 10 µM unless noted
DU-145 prostate = test system: DU-145 prostate
K-562 leukemia = test system: K-562 leukemia
MALME-3M melanoma = test system: MALME-3M melanoma
MDA-MB-231 breast = test system: MDA-MB-231 breast
RXF 393 renal = test system: RXF 393 renal
SF-268 CNS = test system: SF-268 CNS
SF-295 CNS = test system: SF-295 CNS
SF-539 CNS = test system: SF-539 CNS
UACC-257 melanoma = test system: UACC-257 melanoma
M14 melanoma = test system: M14 melanoma
HCT-15 colon = test system: HCT-15 colon
HT29 colon = test system: HT29 colon
SNB-75 CNS = test system: SNB-75 CNS
SNB-19 CNS = test system: SNB-19 CNS
U251 CNS = test system: U251 CNS
PC-3 prostate = test system: PC-3 prostate
SK-MEL-5 melanoma = test system: SK-MEL-5 melanoma
UACC-62 melanoma = test system: UACC-62 melanoma
LOX IMVI melanoma = test system: LOX IMVI melanoma
SK-MEL-28 melanoma = test system: SK-MEL-28 melanoma

SMILES | growth (DU-145 prostate) | growth (K-562 leukemia) | growth (MALME-3M melanoma) | growth (MDA-MB-231 breast) | growth (RXF 393 renal) | growth (SF-268 CNS) | growth (SF-295 CNS) | growth (SF-539 CNS) | growth (UACC-257 melanoma) | growth (M14 melanoma) | growth (HCT-15 colon) | growth (HT29 colon) | growth (SNB-75 CNS) | growth (SNB-19 CNS) | growth (U251 CNS) | growth (PC-3 prostate) | growth (SK-MEL-5 melanoma) | growth (UACC-62 melanoma) | growth (LOX IMVI melanoma) | growth (SK-MEL-28 melanoma)
C[C@]12CCC(=O)C=C1CCC1C2[C@@H](O)C[C@@]2(C)C1CC[C@]2(O)C(=O)COC(=O)CCC(=O)O (stereo not given in full) | 118% | 117% | 81.7% | 94.7% | 121% | 107% | 117% | 97% | 114% | 104% | 112% | 107% | 123% | 104% | 105% | 93.2% | 98.6% | 106% | 98.5% | 108%
O=Cc1ncc(-c2ccc(C(F)(F)F)cc2)c(NC2CCCCCC2)n1 | -92.9% [100 µM] (active) | -50.2% [100 µM] (active) | -92% [100 µM] (active) | -87.8% [100 µM] (active) | -80.2% [100 µM] (active) | -83.9% [100 µM] (active) | -86.3% [100 µM] (active) | -96.8% [100 µM] (active) | -92% [100 µM] (active) | -91.6% [100 µM] (active) | -79% [100 µM] (active) | -80.8% [100 µM] (active) | -15.7% [100 µM] (active) | -47.6% [100 µM] (active) | -98.2% [100 µM] (active) | -81.7% [100 µM] (active) | 5.66% [100 µM] (active) | -90.1% [100 µM] (active) | -73.4% [100 µM] (active) | -71.4% [100 µM] (active)
O=C(O)c1ccc2cccnc2c1O | 22.2% | 11.1% | -7.97% (active) | 11.4% | 27.7% | 21.6% | 6.02% (active) | 10.4% | -9.12% (active) | 8.98% (active) | 7.1% (active) | 10.9% | 23% | 12.7% | 8.23% (active) | 1.21% (active) | 0.767% (active) | 0.979% (active) | 3.31% (active) | 44.6%
CN1CCC[C@@H]1CCO[C@](C)(c1ccccc1)c1ccc(Cl)cc1 | 91.5% | 30.4% | 71.8% | 88.7% | 38.7% | 81.8% | 63.2% | 76.2% | 23.4% | 15.6% | 62.2% | 17.3% | 52.3% | 99.5% | 64.3% | 66.2% | -100% (active) | 37.2% | 70.7% | 44.3%
COP(=O)(OC)C(c1ccccc1)(c1ccccc1)c1ccccc1 | 112% | 80.7% | 103% | 90.2% | 36.9% | 120% | 60% | 95.9% | 82.1% | 98.7% | 107% | 91.4% | 108% | 99.9% | 87.7% | 75.2% | 89.5% | 70.9% | 84.2% | 109%
[N-]=[N+]=NCc1ncc(-c2ccc(C(F)(F)F)cc2)c(NC2CCCCCC2)n1 | 73.4% [50 µM] | 34.5% [50 µM] | 85% [50 µM] | 73% [50 µM] | 87.7% [50 µM] | 75.5% [50 µM] | 49.9% [50 µM] | 82.2% [50 µM] | 89.3% [50 µM] | 74.6% [50 µM] | 80.2% [50 µM] | 69.8% [50 µM] | 65.8% [50 µM] | 85.2% [50 µM] | 73% [50 µM] | 35.6% [50 µM] | 84.2% [50 µM] | 79.2% [50 µM] | 82.2% [50 µM] | 98.1% [50 µM]
Cc1ccc(C2=NNC(c3sc(Cl)nc3Cl)C2)cc1 (stereo not given) | 95.6% | 11.7% | 77.6% | 92.1% | 108% | 98.3% | 101% | 118% | 90.6% | 86.5% | 77.3% | 107% | 96% | 92% | 99.1% | 93.6% | 88.9% | 89.9% | 9.94% (active) | 102%
O=c1ccn(C2CC=C(CO)O2)c(=O)[nH]1 (stereo not given) | 108% | 92.8% | 80.9% | 104% | 8.91% (active) | 109% | 92.9% | 99.8% | 78.3% | 81.4% | 105% | 111% | 108% | 108% | 102% | 85.9% | 90% | 91.7% | 94% | 106%
CN1C(=O)C(C2=NN(C=O)C(c3ccc(F)cc3)C2)C(=O)N(C)C1=O (stereo not given) | 106% | 94.2% | 95.8% | 106% | 95.5% | 96.9% | 99.2% | 102% | 69.3% | 98.5% | 101% | 91.7% | 93.5% | 92.4% | 92.3% | 78.7% | 102% | 100% | 90.4% | 111%
Cc1onc(-c2ccccc2Cl)c1C(=O)N[C@@H]1C(=O)N2[C@@H]1SC(C)(C)[C@@H]2C(=O)O | 123% | 91.6% | 94.2% | 113% | 115% | 110% | 104% | 112% | 108% | 98.2% | 106% | 105% | 103% | 105% | 98.4% | 98.3% | 101% | 99.5% | 99.9% | 117%
OC(c1ccccc1)C(NCc1ccccc1)c1ccccc1 (stereo not given) | 117% | 106% | 104% | 98.3% | 107% | 92.8% | 94% | 90.6% | 110% | 79.9% | 108% | 103% | 91% | 87.8% | 102% | 79.9% | 108% | 90.3% | 85.5% | 101%
Cc1cc(=O)oc2cc(OCCn3c(C)nn(-c4ccc(Cl)cc4)c3=O)ccc12 | 21.6% | 16.3% | 32.9% | 47.5% | 37.4% | 50.3% | 14% | 29.5% | 22.5% | 14.7% | 17.7% | 0.696% (active) | 20.4% | 54.5% | 31.4% | 48.5% | 10.8% | 43.3% | 48% | 40.8%
COc1cccc(/C=N/Nc2nc3ccccc3s2)c1OC | 98.3% | 50.9% | 90.4% | 86.3% | 97.9% | 72.7% | 85.4% | 74.2% | 96.4% | 91.1% | 43.1% | 61.1% | 86.5% | 83.9% | 49.1% | 46.3% | 52.6% | 66.7% | 47.6% | 97.8%
CCOc1nc(-c2ccco2)n2nc(-c3ccco3)cc2n1 | 118% | 114% | 122% | 98% | 98.4% | 106% | 98.3% | 89.6% | 116% | 132% | 99.4% | 100% | 82.9% | 97.3% | 98.3% | 105% | 81.4% | 86.4% | 98.4% | 110%
NS(=O)(=O)c1ccc(-n2ncc3c(N/N=C/c4ccccc4)ncnc32)cc1 | 73.1% | 83.1% | 85.6% | 101% | -18.8% (active) | 76.9% | 29.8% | 76.2% | 62.4% | 116% | 108% | 81% | 104% | 80.4% | 89.7% | 80.6% | 86.7% | 96.8% | 91.7% | 95.3%

Reference: PubChem BioAssay (NCI)
